Screens (PubChem BioAssay)
An excerpt weighted towards active compounds, which were near 19% of everything screened.
TDP1 cell noCPT – qHTS for Inhibitors of human tyrosyl-DNA phosphodiesterase 1 (TDP1): qHTS in cells in absence of CPT. Potency, µM (titrated, usually from 46.2 µM), for the others: top-dose activity change, negative = growth inhibition, actives largely listed as inhibitors. DT40 Tdp1-/- hTDP1 cells, no CPT, ATP luminescence, 48 h. 420,000 tested, 15% active; further: potency means the concentration at half of the fitted maximal effect; nearly all actives have a fitted effect of over 55% in size
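Growth of hTDP1-complemented DT40 Tdp1-knockout cells is measured by ATP luminescence after at least 48 hr compound exposure at 37 °C, with DMSO substituting for the 20 nM CPT used in the parallel screen.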
TDP1 cell CPT – DT40-hTDP1 cell growth loss with CPT. chicken DT40 Tdp1-/-;hTDP1 cells + 20 nM CPT, ATP luminescence, 48 h. Potency, µM (top dose mostly 46.2 µM), inactives show at the highest dose activity change, negative = growth inhibition, usual class: inhibitors. 420,000 tested, 12% active. AID 686979; further: potency means the concentration at half of the fitted maximal effect; nearly all actives have a fitted effect of over 55% in size
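Chicken DT40 Tdp1-/- cells stably complemented with human TDP1 were seeded at 400 cells/well in medium containing 20 nM camptothecin, exposed to pin-transferred compounds, and grown at 37 °C for at least 48 hr. Viability was read as ATP luminescence.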
HT1080 IDH1KD tx – toxicity to HT-1080 IDH1 knockdown cells (counter line); HT-1080 IDH1 knockdown viability, ATP luminescence, 48 h; Potency, µM (doses to about 46.1 µM), for the others: at the highest dose activity, negative = toxicity, most hits filed as cytotoxic; 360,000 tested, 2% active; AID 686971;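 further: potency means the concentration at half of the fitted maximal effect; 0% = DMSO wells and -100% = cell-free medium wells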
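% activity derives from luminescence (CellTiter-Glo), normalised to DMSO and no-cell wells. HT-1080-IDH1KD cells, 750/well, had 48 h compound exposure at 37 °C.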
IL1B secr inh – inhibitors of inflammasome signaling (IL-1 beta secretion); 360,000 tested, 4.7% active; AID 743279; activity change, % at 57.5 µM; THP-1 LPS/ATP IL-1B secretion, AlphaLISA, 16 h; hits give low values; in the data active means activity change below about -50%; inconclusive means mostly about -30% to -49%
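Secreted IL-1B measured by AlphaLISA bead assay after 16 h compound exposure of THP-1 cells; compounds (final up to 57.5 uM) added 1 h before LPS (250 ng/mL) and ATP (1.25 mM) stimulation; lower signal means less secretion.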
HT1080NT lethal – kills 2HG-producing HT-1080-NT fibrosarcoma cells; HT-1080-NT fibrosarcoma viability, CellTiter-Glo ATP luminescence, 48 h; Potency, µM (highest dose often 46.1 µM), for inactives: at the highest dose activity, negative = less viability, actives largely listed as cytotoxic; 360,000 tested, 1.6% active;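 further: NT is the 2HG producing partner of a matched IDH1 knockdown line; potency means the concentration at half of the fitted maximal effect; 0% = DMSO-treated cells and -100% = media-only wells without cells; nearly all actives have a fitted effect of over 55% in size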
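Luminescent CellTiter-Glo readout after 48 hours of compound exposure at 37 degrees C defined viability of HT-1080-NT cells. Activity was normalized to DMSO wells and cell-free media wells; concentration-response curves were fitted and assigned curve classes.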
Starred values were filed as active, the others as inactive; ? = inconclusive; / = not tested or not shown; [ ] = dose if it differs, or a comment. Unless noted, the call rests on the fitted dose curve; in most records, active means well fitted curve in the direction sought with a large enough effect; inconclusive means small, poorly fitted or top-dose-only effect, or another doubt; inactive means no such curve, though single readings can be large; an effect the other way counts as inactive or inconclusive. Unless noted, on the % scale 0 is the no-effect control and ±100 the full control effect.

SMILES	TDP1 cell noCPT	TDP1 cell CPT	HT1080 IDH1KD tx	IL1B secr inh	HT1080NT lethal
CN1CCN(C2Cc3ccc(F)cc3Sc3cc(F)c(Cl)cc32)CC1 (stereo not drawn)	10µM*	18µM*	?	-97*	26µM*
CCC(=O)N1CCc2cc(S(=O)(=O)NC(C(=O)NCc3ccc(C)cc3)C(C)C)ccc21 (stereo not drawn)	-23%	5%	-3%	0	-3%
CC1CCCN(CC(=O)Nc2ccc(S(=O)(=O)N3C(C)CCCC3C)cc2)C1 (stereo not drawn)	16µM*	?	-11%	-20	0%
Nc1[nH]nc2nc3ccccc3cc12	8%	12%	-9%	7	-25%
COc1ccc(C2NC(=O)NC(C)=C2C(=O)OCc2ccc3c(c2)OCO3)cc1OC (stereo not drawn)	?	?	?	-15	7%
Cc1ccc(C(=O)COc2ccccc2-c2ccccc2)cc1	26µM*	23µM*	2%	-4	-5%
O=C(OCc1ccc(C(=O)c2ccccc2)cc1)c1cccc(-c2nnc(-c3ccccc3)o2)c1	?	16µM*	7%	-9	4%
COc1ccc(CNC(=O)c2cc3c(=O)n4cccc(C)c4nc3s2)cc1	-16%	1%	/	/	/
CCCOc1ccc(F)cc1-c1cc(C(=O)NCc2cccc(Cl)c2)[nH]n1	?	23µM*	?	-16	-24%
COc1ccc(CN(Cc2ccccn2)C(=O)CN2C(=O)C(C)Oc3ccccc32)cc1 (stereo not drawn)	21µM*	?	10%	-5	6%
CSc1ccc(C(=O)C2CCCN(Cc3ccc(N4CCNC4=O)cc3)C2)cc1 (stereo not drawn)	?	6%	-29%	-97*	-3%
COc1cccc2c1cc1c(=O)n(CC(=O)NC3CC3)nc(C)n12	?	8%	/	/	/
COc1ccc(N2C(=O)CSC23C(=O)Nc2ccccc23)cc1 (stereo not drawn)	-22%	-14%	-1%	20	-7%
COc1cccc(N2CCN(S(=O)(=O)c3ccc4c(c3)NC(=O)C(C)C(=O)N4)CC2)c1 (stereo not drawn)	9%	-26%	-2%	62	1%
CCOc1ccc(OCCNC2CCCC2)cc1	-3%	-16%	-5%	0	-2%
CCn1c(C(=O)N2CCC(C(=O)NCCc3ccc(C)cc3)CC2)cc2sccc21	21µM*	16µM*	/	/	/
COc1cc(C2c3c(-c4ccccc4)n[nH]c3C(=O)N2c2ccccc2)ccc1O (stereo not drawn)	?	?	-13%	-23	-11%
O=C(c1ccco1)N1CCC2(CCCN(c3ccccn3)C2)CC1	?	2%	/	/	/
Cc1ccc(C)c(OC2=NS(=O)(=O)c3ccccc32)c1	21µM*	18µM*	9%	3	14%
CCn1c(=S)[nH]c2cc(S(=O)(=O)N3CCCCC3)ccc21	13µM*	?	-19%	-28	?
Cc1cc(C)c(C(O)c2ncc(-c3cccc(F)c3)[nH]2)c(C)c1 (stereo not drawn)	?	?	-21%	-16	-15%
c1ccc(-c2nc3cc4ccccc4cc3[nH]2)nc1	?	?	?	-95*	?
CCOC(=O)N1CCN(C(=O)CCS(=O)(=O)c2ccc3c(c2)CC(C)N3C(=O)CC)CC1 (stereo not drawn)	?	?	10%	5	8%
CCN1CCS/C1=C\C=C\C1=[N+](CC)CCS1	0.21µM*	0.73µM*	5.2µM*	-16	4.6µM*
CC1(C)CC(=O)C(C2C3=C(CC(C)(C)CC3=O)Oc3c(Br)cc(Br)cc32)=C(O)C1 (stereo not drawn)	18µM*	?	5%	30	7%
O=C(c1ccc2c(=O)n(Cc3ccc4c(c3)OCO4)c(=O)[nH]c2c1)N1CCN(c2ccccc2)CC1	19%	7%	26%	0	9%
C(=N\Nc1nc(-c2ccccc2)cs1)/c1cccnc1	?	13µM*	?	-21	?
